# Source: PubChem (National Center for Advancing Translational Sciences (NCATS))
# Only some compounds are listed: those with a hit (about 0.88% of all), similar ones and a draw of the others.
# TRHR PAM: qHTS for Small Molecule Agonists and Allosteric Enhancers of Human TRH Receptor: Primary Screen for Enhancers. Thyrotropin-releasing hormone receptor (Homo sapiens), P34981. TRHR cells, fluo-8 calcium fluorescence, EC20 TRH enhancement. enhancement, % at 2 µM. 360,000 compounds, 0.66% hits. AID 493056, 2011; in the data active means enhancement above about 30%; further: 0% is about no effect
#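 Enhancer read-out: after compound pinning and an initial kinetic agonist-mode read, an EC20 of TRH (10 nM final) was injected and fluo-8 calcium signal (Ex 480/Em 530) followed at 1 s/cycle for 100 cycles in TRHR-expressing cells.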
# CBFb-RUNX1 inh: qHTS Assay for Compounds Blocking the Interaction Between CBF-beta and RUNX1 for the Treatment of Acute Myeloid Leukemia; Potency, µM (doses to about 59.8 µM), for inactives: top-dose activity, negative = inhibition, actives largely listed as inhibitors; 230,000 tested, under 10 active; AlphaScreen CBFb-His/RUNX1-biotin binding, biochemical; further: % of control where 0% means no effect
#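 Compounds were screened at multiple concentrations against a preformed CBF-beta(His)/RUNX1(biotin) complex (30 nM of each) for 15 min at room temperature, followed by 90 min with nickel and streptavidin beads and AlphaScreen reading.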
# TRHR agonist: qHTS for Small Molecule Agonists and Allosteric Enhancers of Human TRH Receptor: Primary Screen for Agonists | Thyrotropin-releasing hormone receptor (Homo sapiens), P34981 | TRHR cells, calcium flux fluo-8, FDSS agonist mode | activation, % at 2 µM | 360,000 compounds, 0.18% hits | AID 493084, 2011; in the data active means activation above about 30%; further: 0% is about no effect
#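 Agonist-mode FDSS calcium read (Ex 480/Em 530, 1 s cycles) in 1536-well TRHR cells with fluo-8 dye, after 10-cycle baseline and 23 nL compound addition; TRH at EC20 (10 nM final) added afterwards for the enhancer phase.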
# MBNL1-CUG inh: qHTS Assay for Inhibitors of MBNL1-poly(CUG) RNA binding; TR-FRET MBNL1-His/biotin-(CUG)12 binding, 665/545 ratio; Muscleblind-like protein 1 (Homo sapiens), Q9NR56; 280,000 compounds, 0.036% hits; Potency, µM (doses to about 57.5 µM), inactives show at the highest dose activity change, negative = inhibition, most hits filed as inhibitors; active means well fitted inhibition curve with a large enough effect in the signal ratio, with a control signal flat, not every such curve was filed as active; inconclusive means small, poorly fitted or top-dose-only effect, or effect the other way, or a change in a side signal; inactive means no such curve, though single readings can be large or run the other way; the % refers to the signal ratio; further: potency means the concentration at half of the fitted maximal effect; on the % scale 0 is the no-effect control and ±100 the full control effect
# Target sequence (Q9NR56 whole entry, looked up): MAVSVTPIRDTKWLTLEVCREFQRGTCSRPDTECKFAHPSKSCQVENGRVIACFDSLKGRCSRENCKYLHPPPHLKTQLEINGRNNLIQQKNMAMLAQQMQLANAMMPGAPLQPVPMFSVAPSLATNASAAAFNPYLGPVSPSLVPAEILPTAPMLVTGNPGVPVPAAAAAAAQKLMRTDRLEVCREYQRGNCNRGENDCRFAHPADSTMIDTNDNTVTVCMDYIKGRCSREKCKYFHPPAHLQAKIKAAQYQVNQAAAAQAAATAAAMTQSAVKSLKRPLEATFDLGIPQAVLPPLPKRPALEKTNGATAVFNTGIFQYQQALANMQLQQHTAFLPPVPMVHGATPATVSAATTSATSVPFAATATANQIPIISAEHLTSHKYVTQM
#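 Inhibition of protein-RNA binding appears as loss of TR-FRET between terbium anti-His antibody on MBNL1-His and streptavidin-XL665 on biotin-(CUG)12. Activity is normalized to buffer-only and uninhibited-complex controls.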
# IL-2 act: qHTS of IL-2 Activators; IL-2 activation reporter assay, cell-based qHTS; stimulated with anti-CD3/CD4/CD28 beads; in transgenic mouse T cells; 360,000 compounds, 0.065% hits; activation, % (series mostly up to about 46 µM); in the data active means activation above about 50%; inconclusive means mostly about 30% to 49%; further: 0% is about no effect
#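 Unstimulated transgenic mouse T cells; 60-min compound exposure; bead-based TCR/CD4/CD28 stimulation; 18 h culture, 37 degrees C; dual fluorescence (EGFP, DsRed) plate cytometry.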
# Epigenetic derep: Quantitative High-Throughput Screen for Regulators of Epigenetic Control. AID 1865, 2009. Potency, µM (titrated, usually from 53.9 µM), for the others: at the top dose GFP activation, usual class: activators. murine LDR cells, GFP reporter derepression, 30 h. 280,000 compounds, 0.2% hits; further: potency means the concentration at half of the fitted maximal effect; % of control where 0% means no effect; nearly all actives have a fitted effect of over 60% in size
#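 GFP-positive cell count by laser-scanning cytometry (objects 20–120 um) after 30 h, 37 C compound exposure of murine LDR cells; reporter is CMV-GFP integrated at a silenced locus, inducible by HDAC or DNMT inhibitors.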
# Numbers without * were called inactive; u = inconclusive; x = not tested or not shown; ! = not confirmed by another sample; [ ] = another dose, or the depositor's remark. Unless noted, the call rests on the fitted dose curve; in most records, active means well fitted curve in the direction sought with a large enough effect; inconclusive means small, poorly fitted or top-dose-only effect, or another doubt; inactive means no such curve, though single readings can be large; an effect the other way counts as inactive or inconclusive.
SMILES,TRHR PAM,CBFb-RUNX1 inh,TRHR agonist,MBNL1-CUG inh,IL-2 act,Epigenetic derep
Cc1cc(C(=O)O)cc(Br)c1N,0,4%,0,-2%,1,4%
CC(CC(=O)NCc1ccc(Cl)cc1)c1ccccc1 (stereo unspecified),34*,x,0,3%,2,x
S=C(NCc1ccco1)N1CCN(c2nc(-c3ccccc3)cs2)CC1,30*,-25%,0,16%,-3,0%
O=C(Nc1ccc2nc(SCC(=O)N3CCc4ccccc43)sc2c1)c1cccc(F)c1,-3,x,-1,x,x,-2%
Cc1ccc2[nH]c(=O)c(CN(Cc3ccccc3)C(=S)NCCCN(C)C)cc2c1,34*,4%,0,9%,-2,0%
O=C(Nc1ccccc1Oc1ccccc1)c1cc([N+](=O)[O-])ccc1Cl,41*,-29%,-1,44%,-1,1%
Cc1ccc(C)c(NC(=O)CN(C)C(=O)c2ccc(-c3cccc(C(F)(F)F)c3)o2)c1,37*,x,0,x,0,x
COc1cc(CCC(=O)OCC(=O)Nc2ccccc2C#N)cc(OC)c1OC,34*,-3%,0,x,1,-2%
Cc1c(Cl)cccc1-n1c(SCC(=O)NCc2ccccc2)nc2n[nH]c(C)c2c1=N,42*,x,-1,x,x,2%
Cc1cc2c(s1)c1cnn(Cc3cc(F)cc(F)c3F)c(=O)c1n2C,-1,x,0,x,x,x
COc1ccccc1CN1CCCCC1C(=O)O (stereo unspecified),41*,5%,0,2%,1,0%
CCCCCCCCC(=O)N/N=C/c1ccccn1,9,-4%,0,-3%,0,4%
Cc1ccc(-n2ncc3c(NCCCn4ccnc4)ncnc32)cc1,31*,x,0,x,x,1%
COc1ccc(Cn2ccc3nc(C)c(C(=O)N4CCN(c5cccc(OC)c5)CC4)cc3c2=O)cc1,-2,x,0,x,x,1%
COc1cccc(C(=O)NNC2=C(C(=O)C(F)(F)F)CCC2)c1,33*,3%,0,3%,-1,0%
CC1(C)C2CCC(C2)C1C/C=N/NC(N)=S (stereo unspecified),33*,-2%,0,x,-5,u
O=C(NCCNC(=O)c1ccc(Br)o1)c1ccc(Br)o1,38*,4%,3,0%,1,-3%
O=C(C1CC1)N1CCc2cc(Br)cc(S(=O)(=O)Nc3ccc(C(F)(F)F)cc3)c21,3,x,0,x,x,0%
Cc1ccc(C(c2sc3nc(-c4ccco4)nn3c2O)N2CCN(Cc3ccccc3)CC2)cc1 (stereo unspecified),9,x,0,x,x,2%
CCCCCCCCCCCCCCOS(=O)(=O)O,x,11%,x,x,x,x
Cc1csc2ncnc(NNC(=O)c3ccc(Cl)cc3)c12,0,4%,0,-3%,-4,35µM*
c1ccc2c(c1)SCc1c-2[nH]c2ccccc12,x,-25%,x,x,x,x
CCC[C@@H]1O[C@@H]2C[C@@H]3[C@H]4CCC5=CC(=O)C=C[C@@]5(C)[C@H]4[C@H](O)C[C@@]3(C)[C@@]2(C(=O)CO)O1,x,-7%[21.7 µM],x,x,x,0%[16.9 µM]
O=C(COC(=O)c1cnccn1)c1ccc(C2CCCCC2)cc1,34*,x,-1,4%,-1,x
N#C/C(=C(/O)c1ccc(F)cc1)c1nc2ccccc2s1,-3,-12%,1,2%,0,4%
SMILES,TRHR PAM,CBFb-RUNX1 inh,TRHR agonist,MBNL1-CUG inh,IL-2 act,Epigenetic derep
COc1ccc2c(Cl)c(C(=O)N/N=C/c3ccc4c(c3)OCO4)sc2c1,8,5%,1,-3%,1,7%
Cc1cc(=O)n2[nH]c(NC(=O)c3cccc(Cl)c3)nc2n1,17,x,1,x,x,-2%
O=C(Nc1cc(C(F)(F)F)ccc1Cl)C(O)Cc1ccccc1 (stereo unspecified),2,x,-1,x,x,x
CN(C)C(CNC(=O)c1ccc(C(=O)c2ccccc2)cc1)c1ccccc1 (stereo unspecified),-2,x,1,2%,0,x
COc1ccccc1C(=O)N1N=C(c2ccc(NS(C)(=O)=O)cc2)CC1c1cccs1 (stereo unspecified),34*,x,-1,8%,0,x
COCC(=O)N(Cc1cc2cc(C)ccc2[nH]c1=O)c1cccc(C)c1C,3,x,0,-6%,-1,x
NC(=S)N/N=C/c1ccc(-c2cccc([N+](=O)[O-])c2)o1,2,1%,-1,u,-6,16µM*
CCN1C(=O)[C@@H]2Cc3c([nH]c4ccccc34)C(c3cc(OC)c(OC)c(OC)c3)N2C1=S (stereo partly specified),10,x,1,2%,94*,x
Cc1ccc(OC(C)C(=O)N(C)Cc2ccccc2)c([N+](=O)[O-])n1 (stereo unspecified),39*,x,2,-6%,-4,x
c1ccc2c(c1)OCC(c1csc3ncnc(N4CCCCC4)c13)O2 (stereo unspecified),-3,3%,0,-2%,-1,-1%
COc1ccc(CCNC(=O)C(=O)NCC(c2ccco2)S(=O)(=O)c2ccc(F)cc2)cc1 (stereo unspecified),36*,x,0,x,x,3%
Cc1ccccc1NC(=O)CSc1n[nH]c(-c2ccccn2)n1,35*,x,0,5%,1,x
CC(C)c1ccc(CNc2n[nH]c(-c3ccco3)n2)cc1,-4,x,-1,x,x,2%
CCOc1ccc2nc(NC3=NC(C)(C)C=C(C)N3)nc(C)c2c1,32*,-7%,0,9%,-3,0%
CCCCn1c(C)cc2c(c1=O)C1O[C@](c3ccsc3)(Cc3ccccc31)O2,33*,x,0,-6%[11.5 µM],x,x
